Assay results reported in PubChem BioAssay (EPA / NIEHS).
Records with an inconclusive call do not appear. Activity calls are given as the source filed them. The calls were made as follows, unless noted: active = hit-call score of the fitted dose curve at least 0.9, where 1 is the maximum; inactive = score below 0.9.

Key:
[1] = read-out: Interleukin-8 (IL8), CXCL8 (gene 3576); assay: BSK_3C_IL8: BioMAP Diversity Plus: 3C Assay for Interleukin-8 (IL8) Biomarker Activity (AID 2283020); conditions: primary human endothelial cells (HUVEC); actives raise or lower the signal
How it was run: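 Primary human umbilical vein endothelial cells (3C system) were exposed to test chemical for 24 h, then IL-8 was quantified by ELISA. Responses were fitted bidirectionally against DMSO vehicle as baseline.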

[2] = read-out: Monokine induced gamma interferon (MIG), CXCL9 (gene 4283); assay: BSK_3C_MIG: BioMAP Diversity Plus: 3C Assay for Monokine induced gamma interferon (MIG) Biomarker Activity (AID 2283021); conditions: primary human endothelial cells (HUVEC); actives raise or lower the signal
How it was run: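 Primary human umbilical vein endothelial cells in the 3C system were exposed to chemical for 24 h, after which MIG was quantified by ELISA. Activity was fitted bidirectionally against DMSO as negative control and baseline.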

[3] = target: human Vitamin D Receptor (VDR), VDR (gene 7421) (UniProt P11473); assay: ATG_VDR_TRANS: Attagene TRANS-FACTORIAL HepG2 Assay for human Vitamin D Receptor (VDR) (AID 2283022; active = hit-call score of the fitted dose curve at least 0.9, where 1 is the maximum)
human Vitamin D Receptor (VDR), VDR (gene 7421), sequence (P11473 whole entry, looked up, the tested form may be a part): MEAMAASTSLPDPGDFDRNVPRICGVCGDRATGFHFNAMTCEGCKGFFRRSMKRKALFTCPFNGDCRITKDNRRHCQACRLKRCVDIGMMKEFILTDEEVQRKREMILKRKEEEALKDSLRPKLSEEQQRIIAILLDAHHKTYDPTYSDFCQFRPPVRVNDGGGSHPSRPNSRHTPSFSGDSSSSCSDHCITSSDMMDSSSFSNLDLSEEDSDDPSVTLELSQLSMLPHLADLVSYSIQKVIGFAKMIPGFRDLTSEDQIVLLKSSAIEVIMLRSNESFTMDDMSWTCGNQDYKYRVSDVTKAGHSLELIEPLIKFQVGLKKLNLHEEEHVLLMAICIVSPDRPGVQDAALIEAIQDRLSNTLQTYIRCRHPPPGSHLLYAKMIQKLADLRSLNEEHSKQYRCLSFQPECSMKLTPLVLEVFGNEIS
How it was run: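 RT-PCR/capillary electrophoresis read-out of reporter mRNA induction in transiently transfected HepG2; 24 h dosing; chimeric NR-Gal4 (TRANS format); gain-of-signal fit against DMSO baseline.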

[4] = BSK_3C_SRB: Viability Assessment in the BioMAP Diversity Plus: 3C Assay (AID 2283023); conditions: primary human endothelial cells (HUVEC);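 also: cells read 24 h after compound dosing; fitted both ways against DMSO so a hit may be signal rise or drop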
How it was run: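 HUVEC, 24 h post-dose; 10% TCA fix, 0.1% SRB stain, A560 nm. Bidirectional curve fit vs DMSO negative control.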

[5] = BSK_3C_Vis: BioMAP Diversity Plus: 3C Assay for Morphology Visualization (AID 2283025); conditions: primary human endothelial cells (HUVEC);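 also: fitted both ways so gain or loss versus DMSO counts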
How it was run: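 Human umbilical vein endothelial cells in the 3C system were imaged by light microscopy 24 h after chemical dosing to record cell morphology. Activity was fitted bidirectionally against DMSO as negative control and baseline; the endpoint serves as a background control.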

[6] = read-out: Pselectin, SELP (gene 6403); assay: BSK_4H_Pselectin: BioMAP Diversity Plus: 4H Assay for Pselectin Biomarker Activity (AID 2283026); conditions: primary human endothelial cells (HUVEC); actives raise or lower the signal
How it was run: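 Primary human umbilical vein endothelial cells were exposed to test chemical for 24 h, then cell-surface P-selectin was quantified by ELISA. Activity was fitted bidirectionally against DMSO as negative control and baseline.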

[7] = BSK_BE3C_SRB: Viability Assessment in the BioMAP Diversity Plus: BE3C Assay (AID 2283028); conditions: primary human bronchial epithelial cells
How it was run: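 Primary human bronchial epithelium; chemical dosing, 24 h; 10% TCA fix, 0.1% SRB stain, A560; bidirectional fit vs DMSO baseline.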

[8] = read-out: Thrombomodulin, THBD (gene 7056); assay: BSK_3C_Thrombomodulin: BioMAP Diversity Plus: 3C Assay for Thrombomodulin Biomarker Activity (AID 2283029); conditions: primary human endothelial cells (HUVEC); actives raise or lower the signal
How it was run: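 Primary human umbilical vein endothelial cells (3C system) were exposed to chemical for 24 h, then thrombomodulin levels were measured by ELISA. Activity was fitted bidirectionally against the DMSO negative control as baseline.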

[9] = read-out: Urokinase-type plasminogen activator receptor (uPAR), PLAUR (gene 5329); assay: BSK_4H_uPAR: BioMAP Diversity Plus: 4H Assay for Urokinase-type plasminogen activator receptor (uPAR) Biomarker Activity (AID 2283030); conditions: primary human endothelial cells (HUVEC); actives raise or lower the signal
How it was run: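 HUVEC, 24 h post-dose; uPAR by ELISA; bidirectional fit vs DMSO baseline.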

[10] = read-out: Vascular endothelial growth factor receptor 2 (Homo sapiens) (UniProt P35968); assay: BSK_4H_VEGFRII: BioMAP Diversity Plus: 4H Assay for Vascular endothelial growth factor receptor 2 (VEGFR2) Biomarker Activity (AID 2283031); conditions: primary human endothelial cells (HUVEC); actives raise or lower the signal
How it was run: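 HUVEC (human primary), 4H system; 24 h post-dose; VEGFRII by ELISA; bidirectional curve fit vs DMSO baseline; gain or loss of signal scored.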

[11] = read-out: Human Leukocyte Antigen - DR isotype (HLADR), HLA-DRA (gene 3122); assay: BSK_BE3C_HLADR: BioMAP Diversity Plus: BE3C Assay for Human Leukocyte Antigen - DR isotype (HLADR) Biomarker Activity (AID 2283032); conditions: primary human bronchial epithelial cells; actives raise or lower the signal
How it was run: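 Human primary bronchial epithelial cells in the BE3C system were exposed to chemicals for 24 h, after which HLA-DR levels were quantified by ELISA. Activity was fitted bidirectionally, gain or loss of signal, against DMSO as negative control and baseline.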

[12] = read-out: Vascular cell adhesion molecule 1 (VCAM1), VCAM1 (gene 7412); assay: BSK_4H_VCAM1: BioMAP Diversity Plus: 4H Assay for Vascular cell adhesion molecule 1 (VCAM1) Biomarker Activity (AID 2283033); conditions: primary human endothelial cells (HUVEC); actives raise or lower the signal
How it was run: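 Primary human umbilical vein endothelial cells were exposed to chemicals for 24 h, after which VCAM-1 was quantified by ELISA. Responses were fitted bidirectionally against DMSO as negative control and activity baseline.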

[13] = read-out: Interferon-gamma inducible Protein 10 (IP10), CXCL10 (gene 3627); assay: BSK_BE3C_IP10: BioMAP Diversity Plus: BE3C Assay for Interferon-gamma inducible Protein 10 (IP10) Biomarker Activity (AID 2283034); conditions: primary human bronchial epithelial cells; actives raise or lower the signal
How it was run: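 Human primary bronchial epithelial cells were exposed to chemicals for 24 hours, after which IP-10 levels were measured by ELISA. Data were fitted bidirectionally against DMSO, which served as the negative control and activity baseline.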

[14] = read-out: Monokine induced gamma interferon (MIG), CXCL9 (gene 4283); assay: BSK_BE3C_MIG: BioMAP Diversity Plus: BE3C Assay for Monokine induced gamma interferon (MIG) Biomarker Activity (AID 2283035); conditions: primary human bronchial epithelial cells; actives raise or lower the signal;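 also: MIG protein measured by ELISA in BE3C cultures after 24 h of dosing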
How it was run: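 MIG level was determined by ELISA after 24 h chemical treatment of primary human bronchial epithelial cells. Values were fitted bidirectionally with DMSO as the negative control and activity baseline.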

[15] = read-out: Transforming growth factor beta 1 (TGFb1), TGFB1 (gene 7040); assay: BSK_BE3C_TGFb1: BioMAP Diversity Plus: BE3C Assay for Transforming growth factor beta 1 (TGFb1) Biomarker Activity (AID 2283036); conditions: primary human bronchial epithelial cells; actives raise or lower the signal
How it was run: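 Human primary bronchial epithelial cells (BE3C system) were dosed with chemical and TGF-b1 levels measured by ELISA at 24 h. Activity was fitted bidirectionally relative to DMSO negative control as baseline.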

[16] = read-out: Plasminogen activator inhibitor-1 (PAI1), SERPINE1 (gene 5054); assay: BSK_BE3C_PAI1: BioMAP Diversity Plus: BE3C Assay for Plasminogen activator inhibitor-1 (PAI1) Biomarker Activity (AID 2283037); conditions: primary human bronchial epithelial cells; actives raise or lower the signal
How it was run: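 Human primary bronchial epithelial cells were exposed to chemical for 24 h, then PAI-1 was quantified by ELISA. Activity was fitted bidirectionally relative to the DMSO negative control baseline.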

[17] = read-out: urokinase plasminogen activator (uPA), PLAU (gene 5328); assay: BSK_BE3C_uPA: BioMAP Diversity Plus: BE3C Assay for urokinase plasminogen activator (uPA) Biomarker Activity (AID 2283038); conditions: primary human bronchial epithelial cells; actives raise or lower the signal;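 also: uPA protein level quantified by ELISA in cell cultures; uPA read one day after compound addition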
How it was run: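 ELISA read-out of uPA in human lung primary bronchial epithelial cultures, 24 h post-dosing. Gain or loss of signal fitted bidirectionally relative to DMSO baseline; cytotoxicity checked in parallel cultures via SRB total protein stain.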

[18] = read-out: Urokinase-type plasminogen activator receptor (uPAR), PLAUR (gene 5329); assay: BSK_BE3C_uPAR: BioMAP Diversity Plus: BE3C Assay for Urokinase-type plasminogen activator receptor (uPAR) Biomarker Activity (AID 2283039); conditions: primary human bronchial epithelial cells; actives raise or lower the signal;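 also: uPAR protein level measured by ELISA on the cells; cells exposed to compound for one day before measurement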
How it was run: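 Primary human bronchial epithelial cells were dosed with chemical and harvested 24 h later; uPAR was quantified by ELISA. Activity was fitted bidirectionally against DMSO as negative control and baseline.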

[19] = read-out: Matrix Metallopeptidase 1 (MMP1), MMP1 (gene 4312); assay: BSK_BE3C_MMP1: BioMAP Diversity Plus: BE3C Assay for Matrix Metallopeptidase 1 (MMP1) Biomarker Activity (AID 2283024); conditions: primary human bronchial epithelial cells; actives raise or lower the signal
How it was run: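 Primary human bronchial epithelial cells were dosed with test chemicals, and MMP1 levels were measured by ELISA 24 h later. Data were fitted bidirectionally against DMSO as the negative control and activity baseline.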

[20] = BSK_4H_SRB: Viability Assessment in the BioMAP Diversity Plus: 4H Assay (AID 2283027); conditions: primary human endothelial cells (HUVEC);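 also: cells exposed to compound for 24 h before staining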
How it was run: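 Absorbance at 560 nm of SRB-stained total protein served as the viability read-out in confluent primary human umbilical vein endothelium 24 h after chemical treatment. Curves were fitted bidirectionally against DMSO as negative control.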

Measured: AC50

Clc1cc(Cl)c(Cl)c(Cl)c1Cl
active: [6] 34.7 µM | [12] 20 µM
inactive: [1] | [2] | [3] | [4] | [5] | [7] | [8] | [9] | [10] | [11] | [13] | [14] | [15] | [16] | [17] | [18]

Nc1ccc(C(=O)O)cc1
inactive: [1] | [2] | [4] | [19] | [5] | [6] | [20] | [7] | [8] | [9] | [10] | [11] | [12] | [13] | [14] | [15] | [16] | [17] | [18]

Nc1cccc(N)n1
inactive: [1] | [2] | [3] | [4] | [5] | [6] | [7] | [8] | [9] | [10] | [11] | [12] | [13] | [14] | [15] | [16] | [17] | [18]
